From PubChem BioAssay (NCI) come the findings set out here.

What all share (assay): NCI-60 one-dose screen, 48 h (100 = growth as untreated, 0 = no growth, -100 = all killed)
Common to all, as to conditions: 10 µM unless noted

In test [1] the test system is HCT-15 colon.
Test [2] deals with HT29 colon.
For test [3], the system named is SNB-19 CNS.
Test [4] relates to U251 CNS.
In test [5] the test system is PC-3 prostate.
For test [6], the system named is SK-MEL-5 melanoma.
Test [7] relates to UACC-62 melanoma.
Test [8] deals with LOX IMVI melanoma.
In test [9] the test system is SK-MEL-28 melanoma.
In test [10] the test system is SK-MEL-2 melanoma.
The test system of test [11] is EKVX NSCLC.
Test [12] has as its system SN12C renal.
Test [13] relates to UO-31 renal.
For test [14], the system named is TK-10 renal.
In test [15] the test system is ACHN renal.
The subject of test [16] is CAKI-1 renal.
Test [17] relates to CCRF-CEM leukemia.
Test [18] relates to MOLT-4 leukemia.
For test [19], the system named is SNB-75 CNS.
Test [20] has as its system A498 renal.

Each structure is given as a SMILES string. The panel holds about 83,000 compounds, 20% with a hit somewhere; the sample as a whole holds those more often.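 How to read the values: 0–100, growth inhibition (40 = 60% inhibited); 0, no net growth; -100 to 0, cell death (-40 = 40% of starting cells died; -100 = all dead).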 A number with no mark means an inactive call. Active and inactive are the calls of the source. Rule for the calls: active = growth percent below 10; inactive = the rest.

As to `COc1ccc(OC)c(CCn2cncc2-c2c[nH]c3cc(Br)ccc23)c1`, the growth in [1] is 25.1%; in test [2] it was 10.2%; in [3], 50.1%; in test [4], 34.9%; in test [5] it was 34.5%; in [6], -75.8% (active). Moreover, the growth is 36.8% in [7]; 37% in [8]; 57.5% in [9]; 7.7% (active) in test [10]; 35.3% in test [11]; 49.5% in test [12]. Moreover, the growth in test [13] was 39.5%; in test [14] it was 45.9%; in test [15] it was 58.3%; in [16] it was 35.5%; in [17] it was 36.8%; in test [18], 16.2%.

With `Clc1ccc2[nH]cc(-c3cncn3CCc3ccccc3)c2c1`, the growth in test [1] is 51%; in [2], 57.3%; in test [3], 71.1%; in [4], 57.9%; in test [5], 46.7%; in test [6], 10.8%. Also, the growth in test [7] was 57.4%; in test [8] it was 70%; in [9] it was 69.8%; in [10], 52.5%; in test [11] it was 34.4%; in test [12], 57.2%. The growth in test [13] was 42.2%; in test [14] it was 42.8%; in [15], 66%; in test [16], 39%; in test [17] it was 54.1%; in [18], 51%.

Take `N#Cc1c(-c2ccccc2)cc(-c2ccccc2)n(CCCCCCC(=O)O)c1=O`: the growth in test [1] is 90.7%; in test [2], 97.4%; in test [3], 96.3%; in test [4], 98.1%; in test [5], 105%; in test [6], 99.8%. Further, the growth was 90.7% in [7]; 89.2% in test [8]; 103% in test [9]; 88.8% in test [10]; 92.5% in test [11]; 99.2% in [12]. The growth in [13] is 82.7%; in [14] it was 105%; in test [15], 98.8%; in test [16] it was 97.7%; in test [17], 106%; in [18], 98.4%.

Regarding `O=C1/C(=C/c2ccccc2Cl)CCc2ccccc21`, the growth was 104% in test [1]; 97.2% in [2]; 105% in test [19]; 89.7% in test [3]; 95.6% in test [5]; 102% in test [6]. For the same molecule, the growth is 94.2% in test [7]; 91.7% in [8]; 101% in [9]; 94.6% in [12]; 97.4% in [13]; 89.4% in [14]. Also, the growth in [15] is 112%; in test [16] it was 81.8%; in [18], 90.9%.

Consider `C/C(=C\CCc1ccoc1)CC/C=C(\C)CCCN1CCSCC1`, for which the growth in [1] is 43.3%; in [2], 45.8%; in [19], 93.4%; in test [3] it was 87.8%; in test [5], 84.3%; in test [6], 37.8%. In addition, the growth in test [7] was 75.3%; in [9], 88.7%; in test [10], 85.5%; in test [12], 76.7%; in test [13] it was 62.4%; in test [14], 84.9%. The growth in [15] was 83.8%; in [16], 80.7%; in [20], 38.2%; in test [17] it was 62.9%; in test [18] it was 79.6%.

`O=C1/C(=C/c2ccc(F)cc2)Cc2ccccc21`: the growth is 94.6% in test [1]; 91% in test [2]; 83.4% in [19]; 92.3% in test [3]; 97.8% in test [5]; 99.9% in [6]. Also, the growth in test [7] is 95.1%; in test [8], 103%; in test [9], 105%; in [12], 99.5%; in test [13], 92.5%; in test [14] it was 96.7%. Moreover, the growth is 98.2% in [15], 113% in test [16] and 98.3% in test [18].

Take `Fc1ccc(-c2nn3c(-c4cc(C(F)(F)F)cc(C(F)(F)F)c4)nnc3s2)cc1`: the growth is 89.7% in test [1]; 40.2% in test [2]; 8.33% (active) in test [3]; 4.98% (active) in [4]; 39.2% in test [5]; 56% in [6]. Also, the growth in [7] is 53.3%; in test [8], 63.9%; in test [9], 72%; in test [10], -33.3% (active); in test [11], 71.1%; in test [12], 46.7%. The growth was 29.2% in test [13]; -40% (active) in test [14]; 11.6% in test [15]; 69.8% in test [16]; -18.5% (active) in test [20]; 87% in test [17]. In addition, the growth in [18] is 93%.

In the case of `NS(=O)(=O)N(c1cc(C(F)(F)F)cc(C(F)(F)F)c1)C1CCN(Cc2ccc(C(F)(F)F)cc2)CC1`, the growth in test [1] is 45.7%; in test [2] it was 5.92% (active); in test [19], -4.94% (active); in test [4], 33%; in [5] it was 26%; in [6], 38.2%. For the same molecule, the growth in test [7] was 24.3%; in test [8] it was 23.5%; in test [9], 55.4%; in [10], 28%; in [11], 16.2%; in test [12], 55.1%. Moreover, the growth in test [13] is 64.6%; in [14], 67%; in test [15], 69.5%; in [16], 66.2%; in test [20], 28.2%; in test [17], 23.6%. For the same molecule, in test [18], the growth was 20.3%.

On to `Cc1ccccc1NC(=O)N/C(N)=N/c1nc2ccccc2s1`, for which the growth in [1] is 20.2%; in test [2], 5% (active); in [3], 31.8%; in test [4], 20.3%; in test [5], 36.3%; in [6], -53.3% (active). Further, the growth in test [7] was 38.8%; in [8] it was 21.7%; in test [9] it was 54.6%; in test [10], 37.6%; in test [11] it was 39.6%; in [12] it was 40%. Also, the growth in test [13] is 54.6%; in [14], 67%; in test [15], 39.2%; in [16] it was 38.8%; in [17], 14.2%; in test [18] it was 14.9%.

As to `COc1ccc2c3c(ccc2c1)C(=O)/C(=C\O)CC3`, the growth was 87.3% in test [1]; 103% in [2]; 91.9% in test [19]; 103% in [3]; 88.2% in test [5]; 103% in [6]. The growth was 107% in test [7]; 128% in [9]; 99.8% in [10]; 78.5% in [11]; 100% in test [12]; 96.6% in test [13]. Besides, the growth is 93.4% in test [14]; 102% in [15]; 105% in test [16]; 72.4% in test [17]; 88.4% in test [18].

As for `N/C(=N\C(N)=N\c1nc2ccccc2s1)c1ccnc(Cl)c1`, the growth was 29.9% in [1]; 13.7% in [2]; 39.4% in test [3]; 33.8% in [4]; 37.9% in test [5]; 17.3% in test [6]. Besides, the growth is 33.9% in [7]; 44.9% in test [8]; 62.2% in test [9]; 29% in [10]; 51.3% in test [11]; 57.6% in test [12]. Also, the growth in [13] is 56.5%; in [14] it was 75.7%; in test [15], 47.8%; in [16] it was 21.6%; in test [17] it was 19.2%; in test [18], 33.6%.

For the molecule `CC(C)=CCNc1ncnc2c1ncn2C1OC(COP(=O)(O)O)C(O)C1O` (stereo not drawn), the growth was 31.6% in test [1]; 31.6% in test [2]; 65.2% in test [19]; 89.5% in test [3]; 12% in [5]; 81.1% in test [6]. For the same molecule, the growth was 69.6% in test [7]; -61.3% (active) in test [8]; 85.7% in test [9]; 69.4% in test [10]; 32.4% in test [12]; 39.6% in [13]. The growth is 28.2% in [15]; 16.3% in test [16]; -7.75% (active) in test [20]; 11.4% in test [17]; 6.19% (active) in test [18].

Consider `O=C(c1ccc(Cl)cc1)c1ccc(Cl)cc1`, for which the growth in test [1] is 113%; in test [2] it was 102%; in test [19], 112%; in test [3], 109%; in [5] it was 110%; in test [6], 96.4%. Besides, the growth is 103% in test [7]; 103% in test [8]; 106% in test [9]; 108% in [11]; 102% in test [12]; 108% in [13]. Besides, the growth was 101% in [14]; 123% in test [15]; 115% in test [16]; 97.7% in [20]; 88.6% in test [17]; 106% in test [18].

As to `Cc1cn(C(C=O)OC(C=O)CO)c(=O)[nH]c1=O` (stereo not drawn), the growth in test [1] is 102%; in test [2], 110%; in [19] it was 75.1%; in [3] it was 101%; in test [5], 102%; in [6], 105%. Besides, the growth in [7] is 106%; in test [9], 99.1%; in test [10], 104%; in test [12], 102%; in [13], 88.6%; in [14], 103%. For the same molecule, the growth was 107% in [15]; 105% in test [16]; 111% in test [20]; 98.4% in [17]; 104% in test [18].

Regarding `N#Cc1ccc(-c2csc(Nc3ccc4nc5n(c(=O)c4c3)CCC5)n2)cc1`, the growth in test [1] is 98.2%; in [2] it was 105%; in test [3], 98.1%; in [4] it was 96%; in [5], 110%; in [6] it was 97.4%. Further, the growth is 100% in [7]; 101% in test [8]; 104% in [9]; 95.4% in test [10]; 99% in [11]; 104% in test [12]. Moreover, the growth in [13] was 100%; in [14], 110%; in [15], 108%; in test [16], 102%; in test [17] it was 51.8%; in test [18] it was 92.8%.

For `CCN1CCN(c2nc(NNC(=O)Cc3ccccc3)nc(N3CCN(C(c4ccccc4)c4ccccc4)CC3)n2)CC1`, the growth in test [1] was 22.9%; in test [2] it was -7.32% (active); in test [3] it was 84.2%; in test [4], 19.1%; in test [5], 63.7%; in test [6] it was 2.68% (active). The growth in test [7] was 84.7%; in [8], -54.9% (active); in test [9], 92.6%; in test [10], 37.6%; in test [11], 75.7%; in test [12] it was 77.9%. The growth in [13] was 61.7%; in test [14] it was 89.1%; in test [15], 86.4%; in test [16], 39.5%; in test [17], 42.6%; in test [18], 38.5%.

For the molecule `N#Cc1c(-c2ccccc2)cc(-c2ccccc2)n(CCCC(=O)O)c1=O`, the growth is 92.9% in [1]; 103% in [2]; 98.7% in test [3]; 93.3% in test [4]; 109% in [5]; 93.5% in test [6]. Moreover, the growth in [7] was 91%; in test [8], 95.4%; in test [9], 108%; in [10], 97.8%; in test [11], 94%; in [12], 96.2%. The growth in test [13] was 85.8%; in test [14], 124%; in [15], 97.8%; in [16] it was 97.1%; in [17] it was 104%; in test [18], 97.3%.
